Sampled rows, rich in hits. Any-hit rate of the full collection: about 19%.
TDP1 block: qHTS Assay for Inhibitors of Tyrosyl-DNA Phosphodiesterase (TDP1) | 350,000 tested, 0.28% active | Potency, µM (series often up to 130 µM), without a hit: at the top dose activity change, negative = inhibition, hits mostly inhibitors | recombinant TDP1, AlphaScreen DNA substrate cleavage | AID 485290, 2010; note: potency is the fitted concentration of half-maximal effect; % is set by controls: 0 for no effect and ±100 for the full control effect; nearly all actives have a fitted effect of over 40% in size
Target sequence (Q9NUW8 whole entry, looked up): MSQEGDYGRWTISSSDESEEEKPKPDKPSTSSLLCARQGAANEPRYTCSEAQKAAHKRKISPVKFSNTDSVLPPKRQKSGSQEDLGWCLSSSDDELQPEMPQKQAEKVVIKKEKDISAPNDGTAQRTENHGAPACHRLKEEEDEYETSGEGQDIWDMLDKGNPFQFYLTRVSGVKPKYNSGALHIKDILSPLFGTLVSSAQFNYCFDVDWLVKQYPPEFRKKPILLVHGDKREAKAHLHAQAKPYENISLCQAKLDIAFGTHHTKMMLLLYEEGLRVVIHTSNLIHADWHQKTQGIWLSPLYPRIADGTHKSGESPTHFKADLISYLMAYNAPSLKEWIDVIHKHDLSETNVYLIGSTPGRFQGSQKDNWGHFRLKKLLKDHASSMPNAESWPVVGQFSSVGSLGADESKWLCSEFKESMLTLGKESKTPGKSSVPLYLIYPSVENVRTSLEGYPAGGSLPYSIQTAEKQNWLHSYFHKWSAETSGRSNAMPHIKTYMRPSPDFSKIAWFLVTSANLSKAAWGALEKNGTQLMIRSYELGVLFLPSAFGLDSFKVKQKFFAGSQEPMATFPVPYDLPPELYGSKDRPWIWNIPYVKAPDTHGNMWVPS
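Recombinant human Tdp1 (E. coli-expressed, 1 nM final) preincubated with compounds 15 min at room temperature, then 5'-biotin/3'-phosphotyrosine-FITC DNA substrate (15 nM final) added for 5 min. AlphaScreen beads (10 ug/ml final) added 10 min; cleavage lowers signal.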
DT40 TDP1 CPT: qHTS for Inhibitors of human tyrosyl-DNA phosphodiesterase 1 (TDP1): qHTS in cells in presence of CPT | chicken DT40 Tdp1-/-;hTDP1 cells + 20 nM CPT, ATP luminescence, 48 h | Potency, µM (doses to about 46.2 µM), without a hit: at the highest dose activity change, negative = growth inhibition, usual class: inhibitors | 420,000 tested, 12% active | AID 686979, 2013; note: potency is the fitted concentration of half-maximal effect; % is set by controls: 0 for no effect and ±100 for the full control effect; nearly all actives have a fitted effect of over 55% in size
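Chicken DT40 Tdp1-/- cells complemented with human TDP1, 400 cells/well, exposed to compounds plus 20 nM camptothecin for at least 48 h at 37 C; viability read as ATP content by CellTiter-Glo luminescence.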
HepG2 tox: qHTS for Inhibitors of TGF-b: Cytotox Counterscreen | HepG2 CAGA-GFP viability, ATP luminescence, 18 h | Potency, µM (top dose mostly 46.1 µM), without a hit: at the top dose activity change, negative = cytotoxicity, hits mostly cytotoxic | 410,000 tested, 0.76% active | AID 588856, 2011; note: potency is the fitted concentration of half-maximal effect
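CellTiter-Glo luminescence gave cytotoxicity after 18 hours at 37 degrees C. The cells were HepG2 CAGA-GFP in 1% FBS DMEM, stimulated with 500 pg/mL TGF-beta after compound addition. %Activity was normalised to no-cell wells (complete cell-killing) and DMSO (no toxicity), and curves were fitted and classified.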
IL1B secr inh: qHTS for Inhibitors of Inflammasome Signaling: IL-1-beta AlphaLISA Primary Screen; THP-1 LPS/ATP IL-1B secretion, AlphaLISA, 16 h; hits give low values; activity change, % at 57.5 µM; 360,000 tested, 4.7% active; AID 743279, 2014; in the data active = activity change below about -50%; inconclusive = mostly about -30% to -49%; note: % is set by controls: 0 for no effect and ±100 for the full control effect
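THP-1 cells pretreated 1 hr with compounds (up to 57.5 uM final), then stimulated with LPS (250 ng/mL final) plus ATP (1.25 mM final); secreted IL-1B measured by AlphaLISA after 16 hr, decreased signal indicating inhibition.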
DT40 TDP1 no CPT: qHTS for Inhibitors of human tyrosyl-DNA phosphodiesterase 1 (TDP1): qHTS in cells in absence of CPT; DT40 Tdp1-/- hTDP1 cells, no CPT, ATP luminescence, 48 h; Potency, µM (series often up to 46.2 µM), for inactives: at the top dose activity change, negative = growth inhibition, usual class: inhibitors; 420,000 tested, 15% active; AID 686978, 2013; note: potency is the fitted concentration of half-maximal effect; % is set by controls: 0 for no effect and ±100 for the full control effect; nearly all actives have a fitted effect of over 55% in size
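Camptothecin absent (DMSO only). Human TDP1-complemented DT40 knockout cells, 400 cells/well, 37 °C for minimum 48 hr; ATP measured via CellTiter-Glo, 30 min dark incubation, luminescence.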
TGFb inhibitor: qHTS for Inhibitors of TGF-b; HepG2 CAGA-GFP TGF-b/SMAD3 reporter, GFP fluorescence, 18 h; TGF-beta stimulated, 500 pg/mL final; Potency, µM (top dose mostly 46.1 µM), inactives show at the highest dose activity, negative = inhibition, most hits filed as inhibitors; 410,000 tested, 1.2% active; AID 588855, 2011; note: potency is the fitted concentration of half-maximal effect; % is set by controls: 0 for no effect and ±100 for the full control effect; nearly all actives have a fitted effect of over 65% in size
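Using HEPG2 CAGA-GFP reporter cells at 1000 cells/well, we pinned test compounds, stimulated with recombinant TGF-beta (500 pg/mL final) and measured total well GFP after 18 h.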
An asterisk follows results filed as active; ? = inconclusive; nt = no result shown; [ ] = remark or other dose. Unless noted, calls come from the whole dose curve; as a rule, active = well fitted curve in the direction sought with a large enough effect; inconclusive = small, poorly fitted or top-dose-only effect, or another doubt; inactive = no such curve, though single readings can be large; an effect the other way counts as inactive or inconclusive.

SMILES | TDP1 block | DT40 TDP1 CPT | HepG2 tox | IL1B secr inh | DT40 TDP1 no CPT | TGFb inhibitor
CCCOc1ccc(Cl)cc1/C=C1/C(=O)ON=C1C | nt | 29µM* | 11% | 4 | ? | 0%
CN(C)C(=S)N=c1ssc(=S)n1Cc1ccccc1 | nt | 2.6µM* | -59% | -2 | 3.7µM* | 2.2µM*
O=C(CCCl)Nc1nc2c(s1)CCc1ccccc1-2 | nt | 13µM* | 10µM* | -98* | 5.8µM* | ?
COCCNC(=S)N/N=C(\C)c1ccc(O)cc1 | 3% | ? | 6% | 8 | ? | -11%
O=C(O)C(F)=C(c1ccccc1)c1ccccc1 | nt | -12% | -14% | 0 | -2% | -6%
CCN1C(=O)[C@H]2[C@@H](c3ccc(-c4ccc(F)cc4)cc3)N[C@@](CC(C)C)(C(=O)OC)[C@H]2C1=O | nt | 13µM* | -4% | -66* | 18µM* | 1%
COc1ccc(Cl)cc1Cn1c(C)c(C(=O)NCc2ccccc2C(F)(F)F)sc1=O | nt | -47% | -19% | -6 | -19% | -15%
O=C(Nc1cccc(-c2cccc(F)c2)c1)C1CCN(C2CCC2)CC1 | 3% | ? | 1% | -14 | 5.2µM* | ?
COCCNc1nc(Oc2cccc(F)c2)c2sccc2n1 | nt | -35% | -8% | -19 | ? | 21%
COc1cccc(OCCCCn2c(-c3ccc(Cl)cc3)nc3ccccc3c2=O)c1 | nt | -13% | -23% | nt | -6% | -9%
CC(C)c1cc(-c2nc(-c3ccc(Cl)cc3)no2)n[nH]1 | 0% | 21µM* | -90% | nt | 21µM* | ?
CCOc1ccc(NC(=O)c2sc3nc4c(cc3c2N)CCCCCC4)cc1 | nt | 8.2µM* | -26% | nt | ? | -6%
O=C(CCCN1C(=O)/C(=C/c2ccccc2Cl)SC1=S)N1CCCC1 | nt | ? | -83% | -66* | 21µM* | ?
CC(C)Oc1ccc(C(=O)Nc2cc(S(=O)(=O)N3CCOCC3)ccc2N2CCOCC2)cc1 | -3% | ? | -16% | -7 | 21µM* | 8%
Cc1cc(C)nc(Oc2ccc(Br)cc2)n1 | 1% | -29% | 1% | -1 | 3% | -19%
O=C(Nc1ccc(Cl)cc1Cl)[C@@H]1CC=C[C@@H]2CCN(C3CC3)C(=O)[C@@H]21 | nt | ? | 9% | nt | ? | ?
CC1=CC(C)(C)Nc2ccc(C)cc21 | 7% | -5% | -6% | 0 | -9% | -5%
O=C(CN1CCN(c2ccccc2F)CC1)c1ccc(O)c(O)c1 | nt | 23µM* | 4% | 80 | 10µM* | -16%
COCCNc1nc(NCCNC(C)=O)c2sc(-c3ccccc3)cc2n1 | nt | ? | -36% | nt | ? | -31%
CC1=C(CC[C@@H](C)CO)OC2CC3C4CCC5CC(O)CCC5(C)C4CC(=O)C3(C)C12 (some centres undefined) | nt | ? | -25% | -66* | ? | 2%
C#CCNC(=O)C1=C[C@H](c2ccc(Br)cc2)[C@@H](CCCO)[C@H](OCC)O1 | 1% | ? | -14% | 13 | 13µM* | -19%
C=CC[C@H](CC(=O)N(CCO)Cc1ccccc1)C(=O)N[C@@H](COC(=O)[C@@H](CC=C)Cc1ccc(F)cc1)Cc1c[nH]c2ccccc12 | 3% | 16µM* | -49% | ? | 23µM* | ?
Cc1ccc(NC(=O)CSc2nc3ncc(Cl)cc3[nH]2)c(C)c1 | -2% | ? | 4% | -5 | 0% | 3%
CCCCn1nnnc1NCc1ccc(N2CCCC2)cc1 | 7% | ? | -56% | 0 | ? | ?
Cc1ccc2c(c1)COc1c3ccc(C(=O)N[C@@H](C)CO)cc3nn1-2 | 2% | ? | 1% | -21 | ? | 7%
SMILES | TDP1 block | DT40 TDP1 CPT | HepG2 tox | IL1B secr inh | DT40 TDP1 no CPT | TGFb inhibitor
CC(=O)c1cccc(NC(=O)c2ccc(N(Cc3ccc(C)cc3)S(C)(=O)=O)cc2)c1 | 1% | 16µM* | -25% | -30 | ? | 5%
CCOc1ccc(CCN2C(=O)C(=O)N([C@@H](Cc3ccccc3)CN3CCC[C@H]3CN3C(=O)C(=O)NC[C@@H]3Cc3ccc(O)cc3)C[C@@H]2CC(C)C)cc1 | nt | ? | nt | -14 | ? | nt
Cc1cccn2c(=O)c(C(=O)NCCCN3CC(C)CC(C)C3)c(O)nc12 (centres undefined) | -1% | 14% | -4% | -3 | -18% | 3%
CN1C(=O)NC2(O)C(=O)c3ccccc3C12O (centres undefined) | 2%[56.1 µM] | 12µM* | 10µM* | 35 | 10µM* | -4%
Cc1cc(-n2c(SCC(=O)Nc3ccc(Br)cc3)nc3n[nH]c(C)c3c2=N)ccc1Cl | 1% | ? | -15% | 16 | ? | -11%
c1cc(-c2ccncc2)ccn1 | 7% | 10µM* | 0% | 29 | 16µM* | -10%
Cc1cc(C)nc(SCc2ccc(C(=O)N/N=C/c3ccccn3)cc2)n1 | 7% | ? | 2% | 121 | 21µM* | ?
COc1cccc(NC(=O)CN(C)CC(=O)Nc2ccc3c(c2)OCO3)c1 | 0% | 10% | 0% | 32 | 2% | 18%
CCOc1ccc(N(C)S(=O)(=O)c2ccc(C)c(C(=O)Nc3nnc(C4CC4)s3)c2)cc1 | 2% | -9% | -7% | -3 | 4.6µM* | 3%
COCc1cc(C)nc2sc(C(=O)Nc3cc(C)ccc3F)c(N)c12 | -7% | -14% | -35% | nt | ? | nt
CCOC(=O)C1=C(NC#N)OC(C)=C(C)C1c1ccc(O)cc1 (centres undefined) | 8% | 23µM* | -1% | 15 | 21µM* | -30%
COCCNC(=S)N/N=C/c1ccc(OCc2ccc(C(=O)OC)cc2)c(OC)c1 | 3% | ? | -34% | -9 | 23µM* | -15%
CN(C(=O)COC(=O)c1ccc(S(=O)(=O)N2CCOCC2)cc1)C1CCCCC1 | 2% | 0% | 9% | 5 | -3% | 21%

Screening data from PubChem BioAssay.
